Source: PubChem
Fluor 339 460: intrinsic fluorescence of library compounds, ex339/em460 – biochemical, MLSMR library, data from DPM-DC assay, artefact control, profiling panel | compound autofluorescence, ex339/em460 nm, NADH buffer; stronger effect = higher value; 1 = no-compound wells, NADH background | fluorescence fold increase at 10 µM | 5.5% of 65,000 active | AID 709, 2007;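 active means at 10 µM, mean starting fluorescence two-fold or more over control wells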;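 further: signal is the first read of a kinetic run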
NADH coupling: inhibitors of PK/LDH coupling enzymes, profiling panel, artefact control, biochemical, MLSMR library; coupled PK/LDH NADH assays, four targets; 0.02% of 65,000 active; AID 774, 2007; IC50, µM (titrated, usually from 10 µM);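 active means single-dose screening hits from any of four coupled enzyme assays that gave an IC50 when retested across doses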;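 further: the DPM-DC format reads NADH fluorescence rather than 340 nm absorbance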
Spn MK inh: S. pneumoniae MK inhibitors, primary screen, biochemical, PK/LDH-coupled NADH absorbance; purified MK, PK/LDH-coupled NADH absorbance 340 nm; inhibition, % at 10 µM; 0.48% of 65,000 active;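 active means ranked among the strongest by inhibition in the single 10 µM screen, a fixed top-ranked set picked for dose follow-up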
PMK inhibit: S. pneumoniae PMK inhibitors, primary screen, biochemical, mevalonate pathway, pilot trial included. phosphomevalonate kinase (Streptococcus pneumoniae D39). purified PMK, PK/LDH-coupled NADH absorbance 340 nm. inhibition, % at 10 µM. 0.49% of 65,000 active. AID 539, 2006;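 active means top-ranked compounds by inhibition in the single 10 µM screen, taking a fixed number of the strongest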
Spn DPM-DC inh: S. pneumoniae DPM-DC inhibitors, primary screen, biochemical, PK/LDH-coupled NADH fluorescence; diphosphomevalonate decarboxylase (Streptococcus pneumoniae D39); purified DPM-DC; calls only at 10 µM; 0.49% of 65,000 active; AID 556, 2006;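 active means the 320 compounds with the highest percent inhibition in the single-dose primary screen, excluding strongly autofluorescent ones, cut at about 32% in these data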;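 further: kinetic rate of NADH fluorescence loss reporting ADP formed by the decarboxylase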
A340 absorber: compound light absorbance at 340 nm, profiling panel, artefact control, biochemical, MLSMR library, data from PS, PMK, MK assays. fold change at 10 µM. AID 708, 2007. compound absorbance at 340 nm, fold over control. 65,000 tested, under 10 active;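 active means at 10 µM dose, initial 340 nm absorbance at least 2 fold that of control wells; inactive means change under 2 fold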;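 further: initial absorbance extrapolated from kinetic A340 decline of NADH oxidation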
Numbers stand for hits; i = inactive; nt = no result shown; + = active, no number. Most compounds without a hit are left out; they make up all but 6.8% or so of the library.

SMILES	Fluor 339 460	NADH coupling	Spn MK inh	PMK inhibit	Spn DPM-DC inh	A340 absorber
CCOC(=O)N1CCC(NC(=O)c2cc3c(-c4ccccc4F)nn(C)c3s2)CC1	2	i	i	i	i	i
O=C(Oc1ccc2c3c(c(=O)oc2c1)CCCC3)c1ccco1	2.2	i	i	i	nt	i
COc1ccccc1C(=O)Nc1ccc2oc(-c3ccc(F)cc3)nc2c1	2.21	i	i	i	nt	i
Cc1ccc2oc(=O)cc(CN3CCOCC3)c2c1	i	i	i	i	i	i
OCCSc1nncn1/N=C/c1c[nH]c2ccccc12	i	i	i	i	i	i
O=S(=O)(c1ccc(F)cc1)N1CCN(c2ncnc3c2cnn3-c2ccccc2)CC1	i	i	i	i	i	i
CCS(=O)(=O)N1CCC(C(=O)NCC2CCCO2)CC1 (centres undefined)	i	i	i	25	i	i
CSc1nc2[nH]c3c(c2c2nnnn12)CCCC3	2.26	i	i	i	nt	i
COc1cccc(C2=CC(c3ccccc3)n3ncnc3N2)c1 (centres undefined)	i	i	i	i	i	i
O=C(C(c1ccccc1)c1ccccc1)N1CCN(Cc2ccccn2)CC1	i	i	52.0	i	i	i
Cc1ccc(-c2noc(CCC(=O)N3CCCc4ccccc43)n2)cc1	i	i	i	i	i	i
COc1ccc(-c2cc(C(F)F)n3ncc(C(=O)NCCCN4CCCC4=O)c3n2)cc1	2.2	i	i	i	nt	i
CCOC(=O)N1CCN(C(=O)c2cc(C)c3c(C)nn(-c4ccccc4)c3n2)CC1	i	i	i	i	i	i
C=CCn1cc(C(=O)NCCCOCC)c(=O)c2cc(S(=O)(=O)N(CC)CC)ccc21	i	i	i	i	i	i
CCn1c(-c2ccc(N)cc2)nc2ccccc21	i	i	i	i	i	i
COc1ccc(-c2nc(C(N)=O)c3[nH]c(=O)n(-c4cccc(Cl)c4)c3n2)cc1OC	i	i	i	i	i	i
CCC(=O)N(Cc1ccco1)c1nc(-c2ccccc2)cs1	i	i	i	27	i	i
N=c1c(C(=O)NCc2ccco2)cc2c(=O)n3ccccc3nc2n1Cc1ccc(Cl)cc1	2.5	i	i	i	i	i
Cc1coc2cc3oc(=O)c4c(c3cc12)CCCC4	i	i	i	i	i	i
CCN(CC)CCN1C(=O)c2ccccc2NC1c1cccc(F)c1 (centres undefined)	2.1	i	i	i	nt	i
CCn1c(-c2ccc(N(C)C)cc2)nc2ccccc21	3.9	i	i	i	nt	i
CCCCN(CC)CCCNC(=O)c1cc2cc3ccc(OC)cc3nc2o1	5.09	i	i	i	nt	i
O=C(NCc1cccs1)c1cc2c(s1)-c1ccccc1OC2	2.4	i	i	i	nt	i
O=C(CN(C(=O)CSc1nnc(COc2ccccc2)o1)c1ccc(F)cc1)NC1CCCCC1	i	i	i	i	i	i
Cc1ccc(C)c(S(=O)(=O)NC(CCC(N)=O)C(=O)O)c1 (centres undefined)	i	i	i	i	i	i
SMILES	Fluor 339 460	NADH coupling	Spn MK inh	PMK inhibit	Spn DPM-DC inh	A340 absorber
CCCN(CCC)S(=O)(=O)c1cc(Br)cc2c1N(C(=O)CC)CC2	i	i	i	i	i	i
CC(=O)Nc1ccc2nc(-c3cccs3)[nH]c2c1	2.29	i	i	i	nt	i
COc1ccc(N2CCN(CCNC(=O)c3cccn4c(=O)c5ccc(Cl)cc5nc34)CC2)cc1	i	i	i	i	i	i
COCC(C)NC(=O)c1cc(-c2ccccc2OC)on1 (centres undefined)	i	i	i	i	i	i
CCC(C)(C)NC(=O)CN(CC1CCCO1)C(=O)CCC(=O)Nc1nccs1 (centres undefined)	i	i	i	i	i	i
Cc1cc(C)n(-c2ccc(Cl)c(C(=O)Nc3ccc(-c4nnc5n4CCCCC5)cc3)n2)n1	i	i	i	i	i	i
COCCNC(=O)c1cc2c(=O)n3cccc(C)c3nc2n(Cc2ccncc2)c1=N	3.9	i	i	i	nt	i
